Screening data: PubChem, National Center for Advancing Translational Sciences (NCATS)
Gal4-VP16 FLuc: VP16 counterscreen qHTS for inhibitors of ROR gamma transcriptional activity. Drosophila S2 Gal4-VP16 UAS-luciferase, luminescence, 20 h. Potency, µM (series often up to 53.6 µM), most hits filed as inhibitors. 310,000 compounds, 3.5% hits. AID 2546, 2010;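 note: Gal4-VP16 expression switched on by copper sulfate through the metallothionein promoter; nearly all actives have a fitted effect of over 50% in size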
RORg inh: qHTS for inhibitors of ROR gamma transcriptional activity; 310,000 compounds, 5.4% hits; Drosophila S2 Gal4-RORgamma UAS-luciferase reporter, 20 h; Nuclear receptor ROR-gamma (Mus musculus), P51450; Potency, µM (highest dose often 53.6 µM), usual class: inhibitors; note: nearly all actives have a fitted effect of over 60% in size
Target sequence (P51450 whole entry, looked up, the tested form may be a part): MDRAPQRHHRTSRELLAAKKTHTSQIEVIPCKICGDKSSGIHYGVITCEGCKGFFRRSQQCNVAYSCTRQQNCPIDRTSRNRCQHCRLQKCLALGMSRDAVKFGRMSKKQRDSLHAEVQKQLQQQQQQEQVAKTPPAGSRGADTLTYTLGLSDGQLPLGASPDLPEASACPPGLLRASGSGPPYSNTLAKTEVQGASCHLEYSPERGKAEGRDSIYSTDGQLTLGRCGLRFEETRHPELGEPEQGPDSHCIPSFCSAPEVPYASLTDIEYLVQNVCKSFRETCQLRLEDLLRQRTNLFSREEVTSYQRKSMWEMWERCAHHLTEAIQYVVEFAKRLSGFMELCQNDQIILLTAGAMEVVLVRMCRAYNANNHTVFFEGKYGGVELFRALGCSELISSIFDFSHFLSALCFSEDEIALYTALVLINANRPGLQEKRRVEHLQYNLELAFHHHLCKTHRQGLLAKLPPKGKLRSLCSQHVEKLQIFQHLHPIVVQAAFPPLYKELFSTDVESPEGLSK
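Drosophila Schneider cells stably carrying a metallothionein-driven Gal4 DBD–ROR gamma fusion and a UAS-Photinus luciferase reporter were exposed to compound for 1 hr, then induced with copper sulfate (700 uM final) for 20 hr at ambient temperature before luminescence reading.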
TGFb SMAD3 inh: qHTS for Inhibitors of TGF-b; Potency, µM (doses to about 46.1 µM), usual class: inhibitors; 410,000 compounds, 1.2% hits; HepG2 CAGA-GFP TGF-b/SMAD3 reporter, GFP fluorescence, 18 h; TGF-beta stimulated, 500 pg/mL final; note: nearly all actives have a fitted effect of over 65% in size
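Per well, imaged GFP fluorescence of HEPG2 CAGA-GFP cells gives the signal; cells get compound, then TGF-beta (500 pg/mL final), 18 h at 37 degrees C; %Activity versus -TGF-beta and +DMSO controls.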
ATXN viability: Viability Counterscreen for Primary qHTS for Inhibitors of ATXN expression; S2 cells (HEK-293 line with an ATXN2-luciferase reporter) viability, CellTiter-Fluor protease fluorescence, 24 h; Potency, µM (series often up to 56.7 µM), actives largely listed as cytotoxic; 400,000 compounds, 0.49% hits; note: nearly all actives have a fitted effect of over 40% in size
HepG2 tox-1: qHTS for Inhibitors of TGF-b: Cytotox Counterscreen; Potency, µM (top dose mostly 46.1 µM), actives largely listed as cytotoxic; AID 588856, 2011; 410,000 compounds, 0.76% hits; HepG2 CAGA-GFP viability, ATP luminescence, 18 h
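CellTiter-Glo luminescence gave cytotoxicity after 18 hours at 37 degrees C. The cells were HepG2 CAGA-GFP in 1% FBS DMEM, stimulated with 500 pg/mL TGF-beta after compound addition. %Activity was normalised to no-cell wells (complete cell-killing) and DMSO (no toxicity), and curves were fitted and classified.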
ATXN2 expr inh: Primary qHTS for Inhibitors of ATXN expression; AID 1745845, 2022; Potency, µM (highest dose often 57 µM), hits mostly inhibitors; HEK-293 ATXN2-luciferase reporter, luminescence, 24 h; 360,000 compounds, 0.72% hits; note: nearly all actives have a fitted effect of over 55% in size
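qHTS (up to 57 uM final) was run with 24 h compound exposure of reporter cells at 37 °C. Each well was multiplexed: SteadyGlo luminescence measured ATXN2-luciferase expression after a fluorogenic Gly-Phe-AFC viability readout (25 uM final).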
TGFb CAGA inh: qHTS for Inhibitors of TGF-b: Confirmation of Cherry Picks | shares compounds with TGFb SMAD3 inh | 1,600 compounds, 63% hits | Potency, µM (doses to about 46.1 µM), usual class: inhibitors | HepG2 CAGA-GFP TGF-b reporter, GFP fluorescence, 18 h; cells stimulated with TGF-beta, 500 pg/mL; note: nearly all actives have a fitted effect of over 65% in size
HepG2 tox-2: qHTS for Inhibitors of TGF-b: Cytotox Counterscreen for Cherry Picks; shares compounds with TGFb SMAD3 inh; HepG2 CAGA-GFP viability, ATP luminescence, 18 h; cells stimulated with TGF-beta, 500 pg/mL; Potency, µM (doses to about 46.1 µM), actives largely listed as inhibitors; 1,600 compounds, 27% hits; AID 720535, 2013; note: nearly all actives have a fitted effect of over 70% in size
CCL64 TGFb inh: qHTS for Inhibitors of TGF-b: CCL64 Cells Orthogonal Assay for Cherry Picks; shares compounds with TGFb SMAD3 inh; CCL64 CAGA-GFP reporter, TGF-b stimulated, GFP fluorescence, 18 h; Potency, µM (doses to about 46.1 µM), usual class: inhibitors; 1,600 compounds, 41% hits; note: nearly all actives have a fitted effect of over 65% in size
TGFb COP inh: qHTS for Inhibitors of TGF-b: Hit Validation in HepG2 Cells using COP promoter; shares compounds with TGFb SMAD3 inh; HepG2 COP-GFP TGF-b reporter, GFP fluorescence, 18 h; cells stimulated by added recombinant TGF-beta; Potency, µM (series often up to 46.1 µM), usual class: inhibitors; 1,600 compounds, 3% hits; AID 720537, 2013; note: nearly all actives have a fitted effect of over 70% in size
A number is an active result; – = inactive; ? = inconclusive; · = no result given; ! = repeats disagree; [ ] = another dose, or the depositor's remark. Shown are actives, neighbours in structure and some others; about 6.1% of the full set was active somewhere. Calls come from the whole dose curve; as a rule, active = well fitted curve in the direction sought with a large enough effect; inconclusive = small, poorly fitted or top-dose-only effect, or another doubt; inactive = no such curve, though single readings can be large; an effect the other way counts as inactive or inconclusive.

SMILES	Gal4-VP16 FLuc	RORg inh	TGFb SMAD3 inh	ATXN viability	HepG2 tox-1	ATXN2 expr inh	TGFb CAGA inh	HepG2 tox-2	CCL64 TGFb inh	TGFb COP inh
O=C(N/N=C/c1ccc2c(c1)OCO2)c1cc(-c2ccccc2Cl)nc2ccccc12	–	?	?	–	–	–	–	–	–	–
Oc1ccc(C[C@H]2CNC(=S)N2C[C@H]2CCCN2C[C@H](Cc2ccccc2)N2C[C@H](Cc3ccc(O)cc3)N(CCc3ccccc3)C2=S)cc1	·	·	7.08µM	?	–	?	6.51µM	?	3.66µM	–
CC(=O)Nc1cc(OC(C)=O)c2nonc2c1OC(C)=O	?	11µM	2.8µM	·	6.3µM	?	4.1µM	7.3µM	21µM	9.2µM
CCN(C(=O)COC(=O)c1ccccc1Nc1ccccc1)c1c(N)n(Cc2ccccc2)c(=O)[nH]c1=O	·	·	17.8µM	?	–	·	20.6µM	–	?	–
CN(C)c1ncnc2c1ccn2C1OC(CO)C(O)C1O (stereo not given)	·	·	0.22µM	–	0.13µM	–	0.23µM	1.3µM	6.5µM	–
CCN(CC)C(=O)[C@H]1C[C@H](CC(=O)NCc2ccco2)C(=O)N2CCc3c([nH]c4cc(-c5ccco5)ccc34)[C@]12C	·	·	?	–	–	–	·	·	·	·
O=C(Cc1cccc(NC(=O)C2CCCN(C(=O)C3CCCCC3)C2)c1)Nc1cccc(C(=O)N2CCCC2)c1 (stereo not given)	·	·	?	–	–	–	?	–	–	–
Cc1cccc2cc(CN(C(=S)NCC(C)C)C3CCCC3)c(=O)[nH]c12	?	–	–	?	–	–	·	·	·	·
COc1ccc(N2CCN(C(=O)c3cc4c(-c5ccccc5F)nn(C)c4s3)CC2)cc1	·	·	?	–	–	–	·	·	·	·
C/C(=N/NC(=O)c1ccc(C(C)(C)C)cc1)c1ccccn1	·	·	?	–	–	?	2.6µM	?	9.2µM	–
CCOc1ccc(NC(=O)Cn2c(=O)n(CC(=O)NCc3ccccc3Cl)c(=O)c3sccc32)cc1	·	·	–	–	–	–	·	·	·	·
Cc1ccc(S(=O)(=O)Nc2cccc3cccnc23)c([N+](=O)[O-])c1	0.89µM	0.79µM	4.5µM	?	–	10µM	–	?	?	–
COc1ccc(CCNC(=O)CCn2c(=O)c3ccccc3n(Cc3c(C)cc(C)cc3C)c2=O)cc1OC	·	·	–	–	–	–	·	·	·	·
CC(C)CC(NC(=O)c1cccs1)c1nnc(SCc2ccc(Cl)c(Cl)c2)n1C (stereo not given)	–	–	5.6µM	?	–	–	18µM	18µM	?	–
COc1ccc(C(=O)C(CN2CCOCC2)c2ccccc2)cc1F (stereo not given)	11.2µM	11.2µM	3.98µM	?	–	?	?	14.6µM	7.31µM	–
CCOc1ccccc1CNS(=O)(=O)c1ccc(-c2cnc(C3CC3)o2)cc1	?	–	10µM	1.26µM!	–	–	5.8µM	?	8.2µM	–
COc1ccc(CNC(=O)CSc2nnc(-c3ccc(NC(C)=O)cc3)n2C)cc1	–	–	–	–	–	–	·	·	·	·
Cc1cccc(-c2noc(CNC(=O)c3ccccc3Br)n2)c1	·	·	–	·	–	·	·	·	·	·
O=c1c(Br)c(Br)cnn1-c1ccccc1	5.01µM	3.16µM	10µM	·	12.6µM	5.32µM	4.61µM	8.2µM	4.61µM	?
CCNC(=S)N1CCC(Cc2ccccc2)CC1	–	–	–	–	–	–	·	·	·	·
OCC1OC(n2cnc3c(NCc4ccccc4O)ncnc32)C(O)C1O (stereo not given)	·	·	1.8µM	?	–	?	1.2µM	4.1µM	?	–
COc1ccc(C(=O)Nc2nnc(SCc3cc(=O)c4cc(C)ccc4[nH]3)s2)cc1OC	·	·	–	–	–	–	·	·	·	·
CN(C)c1ncc2ncc(=O)n(Cc3cccs3)c2n1	–	?	·	·	·	·	·	·	·	·
O=C1N(c2ccccc2)C[C@@H]2C[C@@H](c3cc4ccccc4o3)N3CCC[C@@]123	?	–	0.126µM	?	–	0.299µM	0.058µM	?	0.581µM	–
O=C(Oc1c(Cl)cc(Cl)c2cccnc12)c1ccco1	?	0.28µM	6.3µM	?	–	?	18µM	?	?	–
SMILES	Gal4-VP16 FLuc	RORg inh	TGFb SMAD3 inh	ATXN viability	HepG2 tox-1	ATXN2 expr inh	TGFb CAGA inh	HepG2 tox-2	CCL64 TGFb inh	TGFb COP inh
CC(C)C[C@@H](CN1CCCC1CN1C(=S)NC[C@@H]1Cc1ccc(O)cc1)N1C[C@H](Cc2ccc(O)cc2)N(CCc2ccccc2)C1=S (stereo not given in full)	·	·	5.62µM	28.2µM	6.31µM	?	14.6µM	?	8.2µM	–
CN(CCOc1ccc(Cl)c(Cl)c1)Cc1ccccc1	–	–[1.91 µM]	–	–	–	–	·	·	·	·
CC1=C(C(N)=O)C(c2ccc(C)cc2)n2nc(SCc3ccccc3F)nc2N1 (stereo not given)	·	·	?	–	–	–	·	·	·	·
COc1ccc(CCNC(=O)c2ccc(-c3ccc([N+](=O)[O-])cc3Cl)o2)cc1OC	?	–	10µM	–	–	–	21µM	?	9.2µM	–
COc1ccc(C(=O)On2c(-c3ccc(Br)cc3)nc3ccccc3c2=O)cc1	5µM	7.1µM	13µM	?	–	?	12µM	21µM	21µM	–
Cc1sc2ncnc(SCC(=O)N3c4ccccc4Sc4ccc(Cl)cc43)c2c1C	–	–	–	–	–	–	·	·	·	·
Cc1c(C(=O)NCC2Cc3cccc(-c4cncnc4)c3O2)c(-c2ccccc2)nn1-c1ccccc1 (stereo not given)	·	·	·	–	·	·	·	·	·	·
CC1(C(=O)NCC2CCCCC2)CCN1C(=O)Cc1ccc(-c2ccccc2)cc1 (stereo not given)	·	·	?	–	–	–	–	–	?	–
Fc1ccc(CNc2nc(-c3ccccc3)nc3ccccc23)cc1	–	?	18µM	–	–	–	?	?	?	–
Cc1ccc(-c2cc(-c3ccccc3)no2)c(O)c1	?	?	–	–	–	–	·	·	·	·
